# Where “and” joins values, the source holds several entries; their conditions need not be identical. Equal entries are not always repeated. The whole screen tested about 5,500 compounds, of which about 2,000 (36%) were called active. About 18% were inconclusive and are not listed. The list shows a part of the results. Values without a mark were called inactive. No stated cut-off is given here; in the data, active means normalized growth mostly below about 0.91 (no sharp cut-off); inconclusive means no clear call, values can overlap the other calls; inactive means mostly above about 0.92.
# Experiment: chemical genetic growth profiling, strain panel (AID 1159580);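 further: tested at 20 µM; growth read once vehicle control cultures reached saturation at 30 °C; 1 = growth at the plate median or of vehicle wells; lower values mean less growth of the strain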
# Conditions: growth OD
# [1] = S. cerevisiae deletion strains, locus YBR229C, strain ROT2, hits give low values
# [2] = S. cerevisiae deletion strains, locus YDL101C, strain DUN1, hits give low values
# [3] = S. cerevisiae deletion strains, locus YDR150W, strain NUM1, hits give low values
# [4] = S. cerevisiae deletion strains, locus YEL061C, strain CIN8, hits give low values
# [5] = S. cerevisiae deletion strains, locus YGR078C, strain PAC10, hits give low values
# [6] = S. cerevisiae deletion strains, locus YHR030C, strain SLT2, hits give low values
# [7] = S. cerevisiae deletion strains, locus YJR043C, strain POL32, hits give low values
# [8] = S. cerevisiae deletion strains, locus YLR039C, strain RIC1, hits give low values
# [9] = S. cerevisiae deletion strains, locus YLR262C, strain YPT6, hits give low values
# [10] = S. cerevisiae deletion strains, locus YMR307W, strain GAS1, hits give low values
# [11] = S. cerevisiae deletion strains, locus YNL128W, strain TEP1, hits give low values
# [12] = S. cerevisiae deletion strains, locus YNL153C, strain GIM3, hits give low values
# [13] = S. cerevisiae deletion strains, locus YPL241C, strain CIN2, hits give low values
# [14] = S. cerevisiae deletion strains, locus YAL013W, strain DEP1, hits give low values
# [15] = S. cerevisiae deletion strains, locus YJR075W, strain HOC1, hits give low values
# [16] = S. cerevisiae deletion strains, locus YMR263W, strain SAP30, hits give low values
compound,measurement,setting,value
CC(=O)Nc1ccc(OCC(O)CNC(C)C)cc1 (stereo unspecified),normalized growth,"S. cerevisiae deletion strains, locus YBR021W, strain FUR4, hits give low values",1.01
same,normalized growth,[1],1
same,normalized growth,"S. cerevisiae deletion strains, locus YCL029C, strain bik1, hits give low values",0.995
same,normalized growth,"S. cerevisiae deletion strains, locus YDL035C, strain GPR1, hits give low values",1.01
same,normalized growth,"S. cerevisiae deletion strains, locus YDL074C, strain BRE1, hits give low values",1.02
same,normalized growth,[2],1.01
same,normalized growth,"S. cerevisiae deletion strains, locus YDL185W, strain tfp1, hits give low values",1.01
same,normalized growth,"S. cerevisiae deletion strains, locus YDL192W, strain arf1, hits give low values",1
same,normalized growth,"S. cerevisiae deletion strains, locus YDR101C, strain arx1, hits give low values",1.02
same,normalized growth,[3],1.01
same,normalized growth,"S. cerevisiae deletion strains, locus YDR162C, strain NBP2, hits give low values",1.01
same,normalized growth,"S. cerevisiae deletion strains, locus YDR318W, strain mcm21, hits give low values",1
same,normalized growth,"S. cerevisiae deletion strains, locus YDR388W, hits give low values",1
same,normalized growth,"S. cerevisiae deletion strains, locus YDR502C, strain sam2, hits give low values",0.99
same,normalized growth,[4],1.01
same,normalized growth,"S. cerevisiae deletion strains, locus YER110C, hits give low values",1
same,normalized growth,"S. cerevisiae deletion strains, locus YER155C, strain BEM2, hits give low values",1.01
same,normalized growth,"S. cerevisiae deletion strains, locus YER167W, strain BCK2, hits give low values",1.01
same,normalized growth,"S. cerevisiae deletion strains, locus YGL078C, strain dbp3, hits give low values",0.999
same,normalized growth,"S. cerevisiae deletion strains, locus YGL086W, strain mad1, hits give low values",1
same,normalized growth,"S. cerevisiae deletion strains, locus YGL248W, strain PDE1, hits give low values",1
same,normalized growth,[5],1.01
same,normalized growth,"S. cerevisiae deletion strains, locus YGR135W, strain pre9, hits give low values",0.996
same,normalized growth,"S. cerevisiae deletion strains, locus YGR229C, strain SMI1, hits give low values",1
same,normalized growth,"S. cerevisiae deletion strains, locus YGR252W, strain gcn5, hits give low values",0.975
same,normalized growth,[6],1.01 and 0.983
same,normalized growth,"S. cerevisiae deletion strains, locus YHR079C, strain IRE1 (second series), hits give low values",0.999
same,normalized growth,"S. cerevisiae deletion strains, locus YHR079C, strain IRE1, hits give low values",0.978
same,normalized growth,"S. cerevisiae deletion strains, locus YHR094C, strain hxt1, hits give low values",0.999
same,normalized growth,"S. cerevisiae deletion strains, locus YHR129C, strain ARP1, hits give low values",1.01
same,normalized growth,"S. cerevisiae deletion strains, locus YHR200W, strain rpn10, hits give low values",1.01
same,normalized growth,"S. cerevisiae deletion strains, locus YIL066C, strain RNR3, hits give low values",1.01
same,normalized growth,"S. cerevisiae deletion strains, locus YIL073C, strain SPO22, hits give low values",1.03
same,normalized growth,"S. cerevisiae deletion strains, locus YIL125W, strain kgd1, hits give low values",1
same,normalized growth,"S. cerevisiae deletion strains, locus YIR030C, strain dcg1, hits give low values",0.995
same,normalized growth,"S. cerevisiae deletion strains, locus YJL095W, strain BCK1, hits give low values",1.02 and 0.982
same,normalized growth,"S. cerevisiae deletion strains, locus YJL134W, strain LCB3, hits give low values",1.01
same,normalized growth,"S. cerevisiae deletion strains, locus YJL168C, strain set2, hits give low values",1
same,normalized growth,"S. cerevisiae deletion strains, locus YJL187C, strain SWE1 (second series), hits give low values",1.02
same,normalized growth,[7],1.01
same,normalized growth,"S. cerevisiae deletion strains, locus YJR066W, strain TOR1, hits give low values",0.965
same,normalized growth,"S. cerevisiae deletion strains, locus YKL009W, strain mrt4, hits give low values",0.991
same,normalized growth,"S. cerevisiae deletion strains, locus YKL068W, hits give low values",1
same,normalized growth,"S. cerevisiae deletion strains, locus YKL085W, strain MDH1 (second series), hits give low values",1.01
same,normalized growth,"S. cerevisiae deletion strains, locus YKL085W, strain MDH1, hits give low values",1.01
same,normalized growth,"S. cerevisiae deletion strains, locus YKR001C, strain vps1, hits give low values",1
same,normalized growth,[8],1.05
same,normalized growth,"S. cerevisiae deletion strains, locus YLR058C, strain SHM2, hits give low values",1.01
same,normalized growth,"S. cerevisiae deletion strains, locus YLR102C, strain apc9, hits give low values",0.996
same,normalized growth,"S. cerevisiae deletion strains, locus YLR113W, strain HOG1, hits give low values",1.01
same,normalized growth,[9],1.03
same,normalized growth,"S. cerevisiae deletion strains, locus YLR268W, strain sec22, hits give low values",0.998
same,normalized growth,"S. cerevisiae deletion strains, locus YLR330W, strain CHS5, hits give low values",1.01
same,normalized growth,"S. cerevisiae deletion strains, locus YLR342W, strain FKS1 (second series), hits give low values",1.02
same,normalized growth,"S. cerevisiae deletion strains, locus YLR371W, strain rom2, hits give low values",1.01
same,normalized growth,"S. cerevisiae deletion strains, locus YLR418C, strain cdc73, hits give low values",0.981
same,normalized growth,"S. cerevisiae deletion strains, locus YML016C, strain PPZ1, hits give low values",1.01
same,normalized growth,"S. cerevisiae deletion strains, locus YML032C, strain rad52, hits give low values",1.02
same,normalized growth,"S. cerevisiae deletion strains, locus YML124C, strain tub3, hits give low values",0.998
same,normalized growth,"S. cerevisiae deletion strains, locus YMR078C, strain ctf18, hits give low values",1
same,normalized growth,"S. cerevisiae deletion strains, locus YMR223W, strain ubp8, hits give low values",0.985
same,normalized growth,[10],0.965
same,normalized growth,"S. cerevisiae deletion strains, locus YNL067W, strain RPL9B, hits give low values",1.02
same,normalized growth,[11],1.02
same,normalized growth,[12],1.02
same,normalized growth,"S. cerevisiae deletion strains, locus YNL183C, strain NPR1, hits give low values",0.938
same,normalized growth,"S. cerevisiae deletion strains, locus YNL233W, strain BNI4, hits give low values",1
same,normalized growth,"S. cerevisiae deletion strains, locus YNL250W, strain rad50, hits give low values",0.996
same,normalized growth,"S. cerevisiae deletion strains, locus YNL271C, strain bni1, hits give low values",0.992
same,normalized growth,"S. cerevisiae deletion strains, locus YNL298W, strain CLA4, hits give low values",1
same,normalized growth,"S. cerevisiae deletion strains, locus YNL307C, strain MCK1, hits give low values",1
same,normalized growth,"S. cerevisiae deletion strains, locus YNR052C, strain pop2, hits give low values",1.01
same,normalized growth,"S. cerevisiae deletion strains, locus YOL012C, strain htz1",0.693
same,normalized growth,"S. cerevisiae deletion strains, locus YOL147C, strain pex11, hits give low values",0.999
same,normalized growth,"S. cerevisiae deletion strains, locus YOR061W, strain CKA2, hits give low values",1.01
same,normalized growth,"S. cerevisiae deletion strains, locus YOR069W, strain VPS5, hits give low values",1.01
same,normalized growth,"S. cerevisiae deletion strains, locus YOR136W, strain idh2, hits give low values",0.999
same,normalized growth,"S. cerevisiae deletion strains, locus YOR144C, strain elg1, hits give low values",0.998
same,normalized growth,"S. cerevisiae deletion strains, locus YOR184W, strain ser1, hits give low values",1.01
same,normalized growth,"S. cerevisiae deletion strains, locus YOR231W, strain MKK1, hits give low values",0.965
same,normalized growth,"S. cerevisiae deletion strains, locus YOR316C, strain cot1, hits give low values",0.997
same,normalized growth,[13],1.01
same,normalized growth,"S. cerevisiae deletion strains, locus YPL256C, strain CLN2, hits give low values",0.973
same,normalized growth,"S. cerevisiae deletion strains, locus YPR119W, strain clb2, hits give low values",1
same,normalized growth,"S. cerevisiae deletion strains, locus YPR141C, strain kar3, hits give low values",0.985
same,normalized growth,"S. cerevisiae deletion strains, locus YPR163C, strain tif3, hits give low values",1.01
same,normalized growth,"S. cerevisiae deletion strains, locus YPR167C, strain met16, hits give low values",1
same,normalized growth,"S. cerevisiae deletion strains, strain wtn01, hits give low values",0.979
same,normalized growth,"S. cerevisiae strains, strain wild type, hits give low values",1.01
CN1C2CCC1CC(NC(=O)c1nn(C)c3ccccc13)C2 (stereo unspecified),normalized growth,[14],1.02
same,normalized growth,"S. cerevisiae deletion strains, locus YAL040C, strain CLN3, hits give low values",1.01
same,normalized growth,"S. cerevisiae deletion strains, locus YCL061C, strain MRC1 (second series), hits give low values",1.01
same,normalized growth,[3],1
same,normalized growth,"S. cerevisiae deletion strains, locus YDR363W, strain ESC2, hits give low values",1
same,normalized growth,"S. cerevisiae deletion strains, locus YER002W, strain NOP16, hits give low values",0.992
same,normalized growth,[15],1.01
same,normalized growth,[16],0.999
same,normalized growth,[11],0.987
same,normalized growth,[12],0.999
same,normalized growth,"S. cerevisiae deletion strains, locus YNL175C, strain NOP13, hits give low values",1.01
same,normalized growth,"S. cerevisiae deletion strains, locus YNL197C, strain WHI3, hits give low values",1.01
same,normalized growth,"S. cerevisiae deletion strains, locus YNL224C, strain SQS1, hits give low values",1
same,normalized growth,"S. cerevisiae deletion strains, locus YOR083W, strain WHI5 (second series), hits give low values",1.02
COc1ccc(NC(=O)C(C)c2ccc(CC(C)C)cc2)cc1 (stereo unspecified),normalized growth,[14],0.976
same,normalized growth,[1],0.897 (active)
same,normalized growth,"S. cerevisiae deletion strains, locus YCL061C, strain MRC1, hits give low values",0.848 (active)
same,normalized growth,[2],0.956
same,normalized growth,"S. cerevisiae deletion strains, locus YDL134C, strain PPH21, hits give low values",0.965
same,normalized growth,[3],0.91
same,normalized growth,[4],0.943
same,normalized growth,[5],0.886 (active)
same,normalized growth,[6],0.916
same,normalized growth,"S. cerevisiae deletion strains, locus YHR087W, strain rtc3, hits give low values",0.824 (active)
same,normalized growth,[7],0.907 (active)
same,normalized growth,[15],0.804 (active)
same,normalized growth,"S. cerevisiae deletion strains, locus YKL190W, strain CNB1, hits give low values",0.914 (active)
same,normalized growth,[8],0.527 (active)
same,normalized growth,"S. cerevisiae deletion strains, locus YLR058C, strain SHM2 (second series), hits give low values",0.974
same,normalized growth,"S. cerevisiae deletion strains, locus YLR085C, strain ARP6, hits give low values",0.878
same,normalized growth,[9],0.46 (active)
same,normalized growth,"S. cerevisiae deletion strains, locus YML094W, strain GIM5, hits give low values",0.903
same,normalized growth,"S. cerevisiae deletion strains, locus YMR219W, strain ESC1, hits give low values",0.94 (active)
same,normalized growth,[16],0.963
same,normalized growth,[10],0.774
same,normalized growth,[12],0.932
same,normalized growth,"S. cerevisiae deletion strains, locus YNL298W, strain CLA4 (second series), hits give low values",0.937
same,normalized growth,"S. cerevisiae deletion strains, locus YNL322C, strain KRE1, hits give low values",0.967
same,normalized growth,"S. cerevisiae deletion strains, locus YNR030W, strain Alg12, hits give low values",0.872 (active)
same,normalized growth,"S. cerevisiae deletion strains, locus YPL055C, strain LGE1, hits give low values",0.838
same,normalized growth,[13],0.858 (active)
same,normalized growth,"S. cerevisiae deletion strains, locus YPR135W, strain CTF4, hits give low values",0.855

# Source: PubChem BioAssay AID1159580 (chemical genetic matrix, 2015)
